Source: PubChem BioAssay (NCI)
This is part of a sample that, as a whole, favours compounds with a hit. Of some 83,000 tested, about 20% had one in any assay.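 Method: cells in 96-well plates; compound added at one concentration; 48 h incubation; percent growth measured; values under 10 scored active.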 A number with no mark means an inactive call. Active and inactive are the calls of the source.

What follows are compounds tested on NCI-H226 lung (assay: NCI-60 one-dose screen, 48 h (100 = growth as untreated, 0 = no growth, -100 = all killed)). Conditions: 10 µM unless noted.
Experimental: Growth inhibition of the NCI-H226 human Non-Small Cell Lung tumor cell line is measured as a screen for anti-cancer activity. Cells are grown in 96 well plates and exposed to the test compound for 48 hours. Compounds are tested at a single concentration, which is 10^-5 M for most compounds. The reported endpoint is percent growth (GI% or GIPRCNT), where numbers from 0 - 100% represent growth inhibition, and numbers from -100% - 0 represent cell death. For example, a value of 40 represents 60% growth inhibition. A value of 0 means no net growth occurred over the course of the experiment. A value of -40 indicates 40% of cells at the beginning of the experiment died by the end of the experiment. A value of -100 means all cells are dead at the end of the experiment.
NCI-60 Human Tumor Cell Lines Screen was performed using the standard one-dose NCI protocol, which is described in more detail at https://dtp.cancer.gov/discovery_development/nci-60/default.htm.
Compounds with GIPRCNT values below 10 were considered active. Activity score was based on GIPRCNT using the following formula: […]
Score is 0 for GIPRCNT values of 100 or above, 50 for GIPRCNT values of 0, and 100 for GIPRCNT values of -100.

SMILES	growth
CSc1ccc(-c2n[nH]nc2-c2cc3ccccc3s2)cc1	86%
O=C(O)COc1ccc(Cl)cc1C1CCCCC1	92.8%
CCCCN1CCCn2c1nc1c2c(=O)n(CCC)c(=O)n1CCC	113%
CC(=O)O[C@H]1CC[C@]2(C)[C@H]3CC=C4[C@@H]5CC(C)(C)CC[C@]5(C(=O)NCCNCCNCCN)CC[C@@]4(C)[C@]3(C)CC[C@H]2C1(C)C	91.4%
O=C1c2cccc3cccc(c23)C(=O)N1CCCCN1CCN(CCCCOc2ccc(-c3nc4ccc(N5CCOCC5)cc4[nH]3)cc2)CC1	90.9%
CCOc1cc2ncc(C#N)c(Nc3ccc(OCc4cccc(F)c4)c(Cl)c3)c2cc1NC(=O)CCCCC1CCSS1 (stereo not given)	88.9%
N#Cc1c(-c2ccc(Cl)cc2)nc(N/N=C/c2cccc(Br)c2)nc1N1CCOCC1	92.3%
Cc1ccc2c(c1)C(=O)/C(=C/c1cccc(OCC(=O)c3ccc(Cl)cc3)c1)CS2	91.6%
Cn1c(NCCc2ccc(O)c(O)c2)nc2c1c(=O)n(Cc1ccc(Cl)c(Cl)c1)c(=O)n2C	73.7%
CCCCCC(=O)Oc1ccc(/C(=C(\C)c2ccc(OC)cc2)c2ccc(OCCN3CCCCC3)cc2)cc1	98.7%
C=C1c2nc3ccccc3n2C=C(c2ccc(Cl)cc2)N1Cc1ccc(OC)cc1	80.8%
FC(F)(F)c1[nH]ncc1-c1nc2ccc3n[nH]c(C#Cc4cccnc4)c3c2c2c1CCCC2	47.5%
Cc1cc(C)nc(SC2=C(Nc3ccc(C)c(Cl)c3)C(=O)N(Cc3ccccc3)C2=O)n1	74.5% [30 µM]
O=C1c2c(O)cc(O)cc2-c2c(-c3ccc(O)cc3)oc3cc(O)cc1c23	61.2%
CC1=C(O)C(=O)C(C(C#N)(C#N)C(C#N)C#N)C1 (stereo not given)	96.4%
O=C1NC(=S)N[C@H]1CC(=O)n1cnc2ccccc21	93.6%
O=C1/C(=C/c2cn(-c3ccccc3)nc2-c2ccccc2)SC(=S)N1CCc1ccccc1	99.4%
COc1ccc(/C=C(\C#N)C(=O)Nc2cccc(Nc3nc(SC)nc(-c4cccc([N+](=O)[O-])c4)c3C#N)c2)cc1OC	91.8%
COc1ccc(Nc2nc(SC)nc(-c3cccc([N+](=O)[O-])c3)c2C#N)cc1	18.3%
COc1ccc(S(=O)(=O)N2CCN(C)CC2)cc1NC(=O)c1[nH]c(C)c2c1CCCCC2=O	61.7%

SMILES	growth
COc1ccc(-c2nc3ccc(-c4nc5ccc(N6CCN(c7ccccc7)CC6)cc5[nH]4)cc3[nH]2)cc1OC	69.9%
COc1ccc(-n2nc(C)c3c(Nc4ccc(NC(=O)Nc5c(Cl)cccc5Cl)cc4)ncnc32)cc1	37.2%
CC[C@@H](C(=O)[C@@H](C)[C@@H](O)[C@H](C)[C@@H]1O[C@@H]([C@@H](CC)C(=O)O)CC[C@@H]1C)[C@H]1OC2(C=C[C@@H](O)[C@]3(CC[C@@](C)([C@H]4CC[C@](O)(CC)[C@H](C)O4)O3)O2)[C@H](C)C[C@@H]1C (stereo not given in full)	14.1%
COc1ccc2c(c1)c(-c1nonc1-c1cn(C)c3ccccc13)cn2C	27.3%
COc1cc(-c2nc(C(=O)NCC(=O)NO)nn2-c2ccc(Cl)cc2)cc(OC)c1OC	91.8%
COc1cc(/C=C/C(=O)c2cccnc2Nc2ccc(F)cc2)cc(OC)c1OC	43%
COC[C@H](C)n1c(C2CCOCC2)nc2cnc3cc(-c4c(C)noc4C)c(OC)cc3c21	67%
CN(C)[C@@H]1C(=O)C(C(=O)NCc2nc3[nH]cnc(=S)c3[nH]2)=C(O)[C@@]2(O)C(=O)C3=C(O)c4c(O)cccc4[C@@](C)(O)[C@H]3C[C@@H]12	49.5%
COc1cccc(C2=NN3C(C2)c2cc(Br)cc(OC)c2OC32CCN(Cc3ccccc3)CC2)c1 (stereo not given)	85.3%
COc1ccc(C(=O)COc2ccc(/C=C3\Oc4ccc(OC)cc4C3=O)cc2)cc1	89.5%
Cc1cc(N2CCCCC2)nc(NC2CCCC(Nc3ccnc4cc(Cl)ccc34)C2)n1 (stereo not given)	-50.8% (active)
N#Cc1cnn(-c2nc3c(Cl)cccc3s2)c1N	76.2%
O=C1CC(=NCC(=O)n2c(-c3ccccc3)nc3ccccc32)NN1	90.2%
O=C(C(=O)c1ccc2c(c1)OCO2)c1ccc2c(c1)OCO2	99.9%
CCCCn1cnc2c(Sc3c([N+](=O)[O-])ncn3C)nc(N)nc21	96%
COc1cc2c(cc1O)CC[C@@H]1[C@@H]2CC[C@]2(C)[C@@H](NCCN(C)C)CC[C@@H]12	-86.2% (active)
C=CC(=O)Nc1cccc(-c2nc(SC)nc(Nc3cccc(OC)c3)c2C#N)c1	70.9%
CC(C)(O)c1cn(CCCCN2C(=O)C(=O)c3ccccc32)nn1	94.8%
O=C1c2cc3c(cc2-c2c1c1ccc(F)cc1c(=O)n2CCCNCCO)OCO3	-60.1% (active)
CCCCCCN(CCCCCC)C(=N)c1ccnc2ccccc12	89.2%
